The record followed here is PubChem BioAssay AID588850 (Sanford-Burnham Center for Chemical Genomics, 2011).

One may read the inhibition as the drop in the measured response relative to a control, in per cent.

Among all 360,000 compounds or so, about 3,100 (0.86%) were called active. The list comes from a sample in which actives are over-represented; it also holds similar structures and randomly drawn compounds. Unmarked numbers belong to inactive results.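 Rule for the calls: active = at least 50% inhibition at 5 µM, scaled per plate between neutral and stimulator controls; inactive = the rest.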

The test can be described thus: inhibitors of PAF-induced NF-kB signaling, primary screen, cell-based, GFP fluorescence, uHTS (AID 588850).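 Note: PAF is a Pseudomonas aeruginosa culture filtrate used as stimulus; plate controls were PAF-stimulated DMSO wells for no effect and unstimulated DMSO wells for full effect.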 Particulars: KKLEB NF-kB-GFP reporter, GFP fluorescence overnight, at 5 µM, hits give high values.
For the molecule `COc1ccc(C(C(=O)NC2CCCCC2)N(C(=O)CCl)c2ccccc2Cl)cc1` (configuration not stated), the inhibition is -13.3%.

In the case of `Fc1ccc(Nc2nnns2)cc1`, the inhibition was -11.2%.

For `Cc1ccc(C(=O)CCC(=O)N(C)CC(=O)Nc2c(Cl)cccc2Cl)cc1`, the inhibition is -7.8%.

Regarding `COc1cc(C=C(OC(C)=O)c2ccc3c(c2)OCO3)cc(OC)c1OC`, the inhibition was -22.3%.

For the molecule `CN1CCCN(C(=O)C2CCCCC2)CC1`, the inhibition is -5.1%.

Consider `COc1ccc(C2=Nn3c(nnc3-c3ccccc3OC)SC2)cc1OC1CCCC1`, for which the inhibition is 68.4% (active).

Regarding `Cc1cccc2sc(N(CCCN(C)C)C(=O)CCS(=O)(=O)c3ccccc3)nc12`, the inhibition is 85.7% (active).

Regarding `CC(=O)O[C@]1(C(C)=O)CC[C@H]2[C@@H]3C=C(C)C4=CC(=O)CC[C@]4(C)[C@H]3CC[C@@]21C`, the inhibition is 39.9%.

With `COc1ccc(NC(=O)/C(C#N)=C\c2cc(OC)c(OCc3ccc(C(=O)O)cc3)cc2Br)cc1`, the inhibition was -82.3%.

Consider `Nc1ncnc2c1ncn2[C@@H]1O[C@H](C(=O)N2CCSC2)[C@@H](O)[C@H]1O`, for which the inhibition was 4.9%.

`CCN(CC(=O)Nc1cc(Cl)ccc1C)C(=O)CSCc1ccc(C)cc1`: the inhibition was -25.2%.

On to `Cc1ccc(Cc2c(-c3ccco3)nc3ccc(Cl)cn23)cc1`, for which the inhibition is 66.3% (active).

Regarding `COc1ccc(-c2ccc(CN3C(C(C)C)C(=O)N(Cc4cn(CC5CCCCC5)nn4)CCS3(=O)=O)cc2)cn1` (configuration not stated), the inhibition is -2.4%.

With `CCN(CC)CCn1c(/N=C/c2cc(Br)ccc2O)nc2ccccc21`, the inhibition was 2.3%.

Regarding `COc1ccccc1/C=C/CN1CCC(CO)(Cc2ccccc2)CC1`, the inhibition is 20.7%.

On to `COc1ccc(C(N)c2csc(NC(=O)Nc3cccc(C(F)(F)F)c3)n2)cc1` (configuration not stated), for which the inhibition is 24.7%.

With `CCCc1nc(N)nc2c1C(=O)CC(C)(C)C2`, the inhibition was 16.2%.

Regarding `Cc1ncc(CC(=O)n2cc(C(=O)c3cc(Cl)ccc3O)cn2)s1`, the inhibition was 60.8% (active).

Consider `CC[C@]1(O)CC2CN(CCc3c([nH]c4ccccc34)[C@@](C(=O)OC)(c3cc4c(cc3OC)N(C=O)[C@H]3[C@@](O)(C(=O)OC)[C@H](OC(C)=O)[C@]5(CC)C=CCN6CC[C@]43[C@@H]65)C2)C1` (some centres not stated), for which the inhibition was 53.6% (active).

For the molecule `O=C(NC1=CC(=O)c2ccccc2C1=O)c1ccccc1`, the inhibition is 84.9% (active).

With `COc1ccccc1NS(=O)(=O)c1ccc(C(=O)N2CCN(c3ccccc3O)CC2)cc1`, the inhibition is 6.4%.

As to `O=C(NCc1ccc(F)cc1)c1cc(C2CCCCN2C(=O)c2ccccn2)on1` (configuration not stated), the inhibition is 4.9%.

Turning to `OCCNc1nc(Nc2ccc(Cl)c(Cl)c2)nc2ccccc12`, the inhibition was 87.5% (active).

With `CCOC(=O)C1(C)CCCN(C(=O)c2ccc(N(C)C)cc2)C1` (configuration not stated), the inhibition is -1.1%.

As to `O=C(CCl)N(Cc1cccc([N+](=O)[O-])c1)c1cccc(Cl)c1`, the inhibition was 90.5% (active).

On to `Cc1nnc(NC(=O)CSc2nc(C3CCCCC3)nc3ccccc23)s1`, for which the inhibition was 22.6%.

`COC(=O)c1ccc(NC(=O)CSc2nncn2-c2cccnc2)cc1`: the inhibition was -0.4%.

Regarding `Cc1nc(N2CCN(c3ccccn3)CC2)c2c(C)c(C(=O)Nc3ccc(F)c(Cl)c3)sc2n1`, the inhibition was 36.8%.

As for `CCCCCCCCCCCCCCCC(=O)OC/C=C(C)/C=C/C=C(C)/C=C/C1=C(C)CCCC1(C)C`, the inhibition is -16.9%.

Take `COc1ccc(CNc2ncnc3ccccc23)cc1`: the inhibition is 51.6% (active).

With `COc1ccc(/C(N)=N/OC(=O)Cc2ccccc2)cc1`, the inhibition was -28%.

Consider `COC(=O)C1CCN(C(=O)COC(=O)c2cc(S(=O)(=O)N3CCOCC3)ccc2C)CC1`, for which the inhibition is 5.9%.

With `O=C(O)C1CCCN1C1=NS(=O)(=O)c2ccccc21` (configuration not stated), the inhibition is 9.4%.

As for `COc1cc(C(=O)OC(C)C(=O)NCC2CCCCC2)cc(NC(=O)c2ccco2)c1OC` (configuration not stated), the inhibition is -5.7%.

Consider `COc1cccc(Cn2cc(/C=N/NC(=O)c3cc(O)cc(O)c3)c3ccccc32)c1`, for which the inhibition was 1.7%.

Take `O=C(Nc1nc(-c2ccncc2)cs1)C1COc2ccccc2O1` (configuration not stated): the inhibition is 53.8% (active).

With `CCCCCC(=O)N1C[C@H](O)[C@@H](n2cc(COC(=O)c3ccccc3)nn2)C[C@@H]1c1ccc(C)cc1`, the inhibition was -3.3%.

On to `CCOC(=O)C1=C(CC)Nc2ccccc2N=C1N`, for which the inhibition was -14.1%.

With `NS(=O)(=O)c1cc2c(cc1Cl)NC(C(Cl)Cl)NS2(=O)=O` (configuration not stated), the inhibition was 22%.

Regarding `Cc1ccc(NC(=S)Nc2ncccc2C)c(C)c1`, the inhibition is -2.7%.

Turning to `COC(c1ccccc1)(c1ccccc1)C(Oc1nc(C)cc(C)n1)C(=O)O` (configuration not stated), the inhibition is 3.3%.

`O=C1/C(=C\c2ccccc2Cl)SC(=S)N1CCC(=O)N1CCCc2ccccc21`: the inhibition was 8.4%.

`CCOC(=O)C1(CCOC)CCN(Cc2cc3ccccc3s2)CC1`: the inhibition is 11.7%.

With `CCN(CC)C(=O)N1CCN(C(=O)c2ccc(C)cn2)CC1`, the inhibition is 7.5%.

Regarding `Cc1c(Cl)cccc1NC(=O)Nc1ccc(C(=O)N2CCCC2)cc1`, the inhibition was 3.8%.

In the case of `N#C/C=C1\Sc2ccccc2C(=O)N1CC(=O)N1CCN(S(=O)(=O)c2ccccc2)CC1`, the inhibition was 8.2%.

On to `CC12CCC(=O)C=C1CCC1C2C(O)CC2(C)C1CCC2(O)C(O)CO` (configuration not stated), for which the inhibition was 24.8%.

For the molecule `CCOC(=O)c1c(NC(=O)CSc2nccc(=O)[nH]2)sc(C)c1C`, the inhibition is -8.3%.

With `Cc1cccc(CN2CCC(CNC(=O)Nc3ccc(F)c(Cl)c3)CC2)c1`, the inhibition was -7.6%.

In the case of `O=C(OCc1ccccc1)N1CCC2CC1c1cc(N3CCN(S(=O)(=O)c4cc(Cl)cc(Cl)c4)CC3)ccc12` (configuration not stated), the inhibition is 10.1%.

Take `Cc1cc(C)nc(S/C=C/C(=O)c2ccccc2)n1`: the inhibition is 71.8% (active).

Take `O=C(O)CSc1nccc2ccccc12`: the inhibition is -3.7%.

On to `CN(C)S(=O)(=O)N1CCN(c2ccc([N+](=O)[O-])cc2)CC1`, for which the inhibition is 8.2%.

Take `NC(=O)CSc1nnc(-c2cccc(S(=O)(=O)N3CCOCC3)c2)o1`: the inhibition is -5.1%.

For the molecule `CC(C#N)(NC(=O)CN1CCN(S(=O)(=O)c2cc(C(F)(F)F)ccc2Cl)CC1)C1CC1` (configuration not stated), the inhibition is 17.9%.

Take `O=C(CSc1nc(C2CC2)nc2ccccc12)Nc1cccc(O)c1`: the inhibition was 50.1% (active).

As to `Nc1nonc1-n1nnc(C(=O)N/N=C/c2ccc(Cl)cc2)c1-c1ccc2c(c1)OCO2`, the inhibition is 52.5% (active).

Consider `COc1ccc(NC(=O)COC(=O)C2COc3ccccc3O2)cc1` (configuration not stated), for which the inhibition was 4.2%.

On to `O=C(N/N=C/c1ccccn1)c1cccc(NC(=O)c2ccc(Cl)cc2)c1`, for which the inhibition was 8.6%.

Take `Cc1ccc(C(O)c2ncc(-c3ccccc3F)[nH]2)cc1F` (configuration not stated): the inhibition was -1.5%.

Regarding `Cc1cc(-c2ccccc2)n2nc(C)c(-c3ccccc3)c2n1`, the inhibition was 5.2%.

With `O=C(COc1ccc([N+](=O)[O-])cc1)Nc1cccc(C(=O)Nc2ccccc2C(=O)O)c1`, the inhibition was -36%.

In the case of `O=c1[nH]c(=S)[nH]c(O)c1/C=C1\C=Nc2ccccc21`, the inhibition was 69.3% (active).

Regarding `COc1cc(/C=C/C(=O)O)cc(S(=O)(=O)Nc2ccccc2C(=O)NCCc2ccccc2)c1OC`, the inhibition was -10.9%.

`CCCc1nc2c(c(=O)c3ccccc3n2C)c(=O)n1C1CCCCCC1`: the inhibition was 55.9% (active).

As to `CCCCOc1ccc(C(=O)NCC(=O)OCC(=O)c2c(N)n(C)c(=O)n(C)c2=O)cc1`, the inhibition is 14.9%.

`CCc1ccc(NC(=O)Nc2ccncc2)cc1`: the inhibition was 16.4%.

As to `COc1cc(/C=N/Nc2ccc(C)cc2)cc(Br)c1O`, the inhibition is -27.2%.

As to `COc1cc(C(O)c2nc(-c3cccc(C(=O)O)c3)cs2)ccc1F` (configuration not stated), the inhibition is 12.4%.

`CCC1=C(OC(=O)N(CC)CC)N2C(=O)OC(=NCC3CC3)[C@]2(C)[C@H]2C1=CC[C@H]1C(=O)N(CC(=O)OC)C(=O)[C@H]12`: the inhibition was 7.9%.

`O=C(COC(=O)Cn1cnc2ccccc2c1=O)NCC12CC3CC(CC(C3)C1)C2`: the inhibition is -1.8%.

Take `O=C(CCS(=O)(=O)c1ccccc1)Nc1nc2c(s1)CCCC2`: the inhibition was -2.5%.

With `NC(=O)C[n+]1cccc(C(N)=O)c1`, the inhibition is 0.4%.

Consider `OC[C@@H]1CN(Cc2ccc(-c3ccccc3)cc2)C[C@H](n2cnc3c(NC4CCCC4)ncnc32)O1`, for which the inhibition is -0.3%.

As for `CCOC(=O)C(=Cc1ccccc1)C(=O)c1ccccc1`, the inhibition was 66.7% (active).

Take `C=C1C(=O)[C@]23C[C@H]1CCC2[C@@]1(C)C(C[C@@H]3O)[C@](C)(C(=O)O)CC[C@@H]1O` (some centres not stated): the inhibition was 82.6% (active).

As for `Cc1cc(OCCCC(=O)Nc2cc(S(=O)(=O)N3CCOCC3)ccc2N2CCOCC2)ccc1Cl`, the inhibition was 7.1%.

In the case of `O=C(CCc1ccccc1Cl)Nc1ccc(S(=O)(=O)Nc2nccs2)cc1`, the inhibition was 8.7%.

With `O=C(CCCCCCCC(=O)N1CCCCC1)N1CCCCC1`, the inhibition is -8.3%.

Turning to `Cc1ccc(S(=O)(=O)N2CCCC2CO)cc1` (configuration not stated), the inhibition was -11%.

`CC(Nc1ccc([N+](=O)[O-])cc1[N+](=O)[O-])c1ccccc1` (configuration not stated): the inhibition was 4.8%.

As for `COC(=O)c1cc(C(=O)N(Cc2ccccc2)c2ccccn2)cc([N+](=O)[O-])c1`, the inhibition was 5%.

As to `COC(=O)CNC(=O)C(CCSC)NC(C)=O` (configuration not stated), the inhibition is -2.1%.

On to `CCOc1ccc(NC(=O)CSc2ncnc3c2sc2ccccc23)cc1`, for which the inhibition is 5.6%.

`Cc1ccc(S(=O)(=O)CCC(=O)OCC(=O)N(C)Cc2ccccc2)cc1`: the inhibition was 7.6%.

In the case of `CN=C(NC#N)NCCSCc1nc[nH]c1C`, the inhibition is -4.5%.

For the molecule `COc1ccc(-c2cc(C(=O)N(C)Cc3ccc(OC)c(OC)c3OC)c3ccccc3n2)cc1OC`, the inhibition was 27%.
